Assay results published in PubChem BioAssay (EPA / NIEHS).
Calls of active or inactive are those of the source. The calls were made as follows: active = hit-call score of the fitted dose curve at least 0.9, where 1 is the maximum; inactive = score below 0.9.

Test: CCTE_Shafer_MEA_acute_interburst_interval_mean: CCTE's Neural Acute Assay for Mean Interburst Interval, Shafer Lab (AID 2284016);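 also: percent change of mean interburst interval versus each well's own pre-dose baseline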
Method: CCTE_Shafer_MEA_acute assay is conducted using Axion Biosystems 48 well microelectrode array (MEA) plates and Maestro recording system. Each well of the MEA plate contains a grid of 16 microelectrodes embedded in the culture surface. Electrically active cells, such as neurons, can be cultured over the electrodes, and electrical activity in these cells can be recorded extracellularly. The spontaneous firing of neurons is captured from each electrode on a microsecond timescale providing both temporally and spatially precise data. […] The CCTE_Shafer_MEA_acute assay uses primary cultures of rat cortical neurons. As these cultures mature over time, neural networks develop functional activity and form cohesive networks in which electrical activity can be highly coordinated. Baseline 40-minute recordings are made on days post-plating 13 or 15, followed by a secondary 40-minute recording after chemical exposure.CCTE_Shafer_MEA_acute_interburst_interval_mean is a component of the CCTE_Shafer_MEA_acute assay. It measures the average time between the start of consecutive single-electrode bursts (temporally-clustered groups of action potential firing) during a recording in a microelectrode array (MEA) using Axion Biosystems Maestro 768 channel amplifier with the AxIS adaptive spike detector. The recordings before and after chemical treatment are used to calculate a percent change in the mean inter-burst interval in each well.Data from the assay component CCTE_Shafer_MEA_acute_interburst_interval_mean was analyzed into 1 assay endpoint. This assay endpoint, CCTE_Shafer_MEA_acute_interburst_interval_mean, was analyzed in the negative analysis fitting direction relative to DMSO as the negative control and baseline of activity. Using a type of functional reporter, gain or loss-of-signal activity can be used to understand electrical activity.
Spontaneous activity in the cortical cultures was recorded using an Axion Biosystems Maestro 768 channel amplifier and Axion Integrated Studios (AxIS) v1.8 (or later) software. The amplifier recorded from all channels simultaneously (gain = 1200 x; sampling rate = 12.5 kHz/channel): raw signals were filtered with a Butterworth band-pass filter (300-5000 Hz), which filters out slower local field potentials leaving only fast potentials, i.e., "spikes", arising from extracellular currents associated with action potentials (Pine 2006; Wheeler and Nam 2011). On-line spike detection of filtered signals was conducted with the AxIS adaptive spike detector, using a threshold of 8x the root mean squared (rms) noise on each channel. Any electrodes with rms noise levels greater than 5 uV were grounded (e.g., no data were recorded). Once grounded, an electrode was grounded for the duration of the experiment. All recordings were conducted at 37 C. Wells were deemed usable if on the day of the exposure >/= 10 electrodes were active (defined as >/= 5 spikes/min). On DIV 13 or 15, a minimum of three wells from one cortical culture preparation were treated with each compound (0.03-40 uM). Prior to recording baseline activity, each mwMEA plate was placed in the Maestro at 37 C and allowed to sit for 20 min while firing rates stabilized. Baseline activity (40 min) was recorded before the addition of each compound. An additional 40 min of spontaneous activity was recorded in the presence of each compound. Changes in network parameters relative to baseline were assessed following compound treatment.

Compound	outcome	AC50
OC(CCl)CCl	inactive	–
c1ccc2cc3ccccc3cc2c1	inactive	–
CCCCCCCC/C=C\CCCCCCCC(=O)OC[C@@H](O)[C@H]1OC[C@H](O)[C@H]1O	inactive	–
COc1cc(C(C)C)c2c(c1)S(=O)(=O)N(COc1cc(=O)n3cccc(OCCN4CCCCC4)c3n1)C2=O	inactive	–
CCCc1ccccc1	inactive	–
CC(C)C(=O)Nc1ccc([N+](=O)[O-])c(C(F)(F)F)c1	–	30.8 µM (active)
CCCCCCCC1CCC(=O)O1 (stereo not drawn)	inactive	–
COc1cc2c(c(OC)c1OC)-c1ccc(OC)c(=O)cc1[C@@H](NC(C)=O)CC2	inactive	–
O=S(=O)(O)c1ccc(N=Nc2c(O)ccc3cc(S(=O)(=O)O)ccc23)cc1	inactive	–
OCc1ccccc1	inactive	–
COCc1nnc(-c2ccc[n+]([O-])c2)n1-c1c(Cl)c(Cl)cc2[nH]c(=O)c(=O)[nH]c12	–	30 µM (active)
Cc1ncc([C@@H](CCCCCCc2ccc3c(n2)NCCC3)CC(=O)O)cn1	inactive	–
CCCCC(CC)C(=O)OCCOCCOCCOC(=O)C(CC)CCCC (stereo not drawn)	inactive	–
CCc1ccc(O)c(C(C)(C)C)c1	inactive	–
CC[C@H](C)C(=O)O[C@H]1C[C@H](O)C=C2C=C[C@H](C)[C@H](CC[C@@H](O)C[C@@H](O)CC(=O)O)[C@H]21	inactive	–
C=CCc1cc(S(=O)(=O)c2ccc(O)c(CC=C)c2)ccc1O	inactive	–
c1ccc(C(O[C@@H]2CCCN(CCc3ccc4c(c3)OCO4)C2)c2ccccc2)cc1	–	4.15 µM (active)
Cn1c(=O)c2[nH]cnc2n(C)c1=O	inactive	–
